Screening data as filed in PubChem BioAssay.
Dicer processing: inhibitors of Dicer pre-microRNA processing, primary screen, biochemical, cat-ELCCA, chemiluminescence. cat-ELCCA pre-miR-21 Dicer processing; stronger effect = higher value. z-score at 25 µM. 47,000 compounds, 6% hits; in the data active means z-score above about 3, passing the limit was not always enough;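 further: higher signal means more uncleaved substrate so more Dicer inhibition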
Numbers stand for hits; – = inactive. This is one part of a sample in which hits are shown more often than they occur.

SMILES | Dicer processing
CCCCCC[C@H]1C(=O)O[C@H](C)C(NC(=O)c2cccc(NC=O)c2O)C(=O)O[C@@H](C)[C@@H]1OC(=O)CC(C)C (stereo not given in full) | –
O=C1CC(c2cccnc2)Nc2ccc3ccccc3c21 (stereo not given) | 3.55
Cc1nc(COc2ccc(/C(N)=N/OC(=O)N(C)C)cc2)cs1 | –
CC12CN3CC(C)(CN(C1)C3c1cccnc1)C2=O (stereo not given) | –
O=[N+]([O-])/C=C/c1ccc(Cl)cc1Cl | 3.54
CC(C)CC(=O)NC1CCSC1=O (stereo not given) | –
O=C1C(=Cc2cccc3ccccc23)N2CCC1CC2 | –
O=[N+]([O-])/C=C/c1ccc(C(F)(F)F)cc1Cl | –
CCCC(C)C1(CC)C(=O)NC(=O)NC1=O (stereo not given) | 3.72
CN1CCc2nc(SCc3cccnc3)c(C#N)cc2C1 | –
COCc1cc(OC(=O)N(C)C)nc(-c2cc(Cl)cc(Cl)c2)n1 | –
NNC(=O)c1ccc(O)cc1 | 3.66
O=C(Nc1cc(F)c(Br)cc1F)C(Cl)(Cl)Cl | –
CN1CCc2cc(O)cc3c2[C@H]1Cc1ccc(O)c(O)c1-3 | –
Clc1ccccc1CC1=NCCN1 | –
NCC(=O)c1ccc(Cl)cc1 | –
CCCN1CCc2cc(O)cc3c2[C@H]1Cc1ccc(O)c(O)c1-3 | 4.51
Oc1ccc(C2(c3ccc(O)cc3)CCCCC2)cc1 | 3.15
COc1ccc(/C=C/[N+](=O)[O-])c(OC)c1 | –
O=C1CC2CCCC(C1)N2Cc1ccccc1 | –
C=CCC1(CC(C)C)C(=O)NC(=O)NC1=O | –
O=c1[nH]c(O)c(/C=C2\C=CC=N2)c(=O)[nH]1 | –
OC(CN1CC=C(c2ccccc2)CC1)C(F)(F)F (stereo not given) | –
CC(=O)OC1CCC2C3CCC4CCC(=O)CC4(C)C3CCC12C (stereo not given) | –
Cc1cccc(Cl)c1NC1=NCCCS1 | –
O=S(=O)(c1ccc(Cl)cc1Cl)N1CCCC1c1cccnc1 (stereo not given) | –
CC(C)C1(O)c2ccccc2-c2ncccc21 (stereo not given) | –
NCCc1ccc(O)cc1 | –
O=c1c2ccccc2nc(/C=C/c2ccc([N+](=O)[O-])o2)n1-c1ccc(O)cc1 | –
O=C1C(c2ccccc2)C(=O)N(c2ccccc2)C(=O)N1c1ccccc1 | –
